Measured values taken from PubChem BioAssay (Tox21).
Results filed as inconclusive are left out. A call without a number means that no potency is given here. Calls of active or inactive are those of the source. Unless noted, calls follow the shape of the dose curve; as a rule, active = well fitted curve in the direction sought with a large enough effect in the repeat runs; inconclusive = weak or mixed curves; inactive = no such curve, though single readings can be large; an effect the other way counts as inactive or inconclusive.

Legend:
[1] = qHTS assay to identify small molecule antagonists of the glucocorticoid receptor (GR) signaling pathway - cell viability counter screen (AID 720693); also: nearly all actives have a fitted effect of over 55% in size
[2] = qHTS assay for identifying genotoxic compounds that show differential cytotoxicity against isogenic chicken DT40 cell lines with known DNA damage response pathways - Rad54/Ku70 mutant cell line (AID 743015); also: nearly all actives have a fitted effect of over 60% in size; also: potency is read from the fitted curve at half-maximal effect
[3] = qHTS assay to identify small molecule antagonists of the androgen receptor (AR) signaling pathway - cell viability counter screen (AID 743033; also: nearly all actives have a fitted effect of over 45% in size)
[4] = qHTS assay to identify small molecule antagonists of the androgen receptor (AR) signaling pathway using the MDA cell line - cell viability counter screen (AID 743041; also: nearly all actives have a fitted effect of over 45% in size)
In short: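 In this qHTS counter assay, fluorescence intensity after CellTiter-Fluor addition indicated viability of MDA-kb2 AR-luc cells given compounds and R1881 for 16 h at 37C.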

[5] = qHTS assay to identify small molecule antagonists of the thyroid receptor (TR) signaling pathway - cell viability counter screen (AID 743064); also: nearly all actives have a fitted effect of over 50% in size
In short: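 Counter screen for cytotoxicity: compound plus T3 (1 nM final) on GH3.TRE-Luc cells, 23.5 h at 37 °C, then fluorescence viability readout with CellTiter-Fluor.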

[6] = qHTS assay to identify small molecule antagonists of the thyroid receptor (TR) signaling pathway (AID 743065); also: series mostly up to about 70 µM; nearly all actives have a fitted effect of over 55% in size
In short: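 GH3.TRE-Luc rat pituitary cells carrying two TR response elements driving luciferase were plated for 4 h, given compound plus 1 nM T3 (final), and incubated 23.5 h at 37 C. ONE-Glo luminescence measured reporter inhibition; CellTiter-Fluor fluorescence tracked cytotoxicity.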

[7] = tested on: thyroid hormone receptor (rat, GH3 cells); experiment: qHTS assay to identify small molecule agonists of the thyroid receptor (TR) signaling pathway (AID 743066; calls by dose curve)
[8] = biological target: Estrogen receptor (Homo sapiens) (UniProt P03372); experiment: qHTS assay to identify small molecule antagonists of the estrogen receptor alpha (ER-alpha) signaling pathway (AID 743069; active = well fitted curve in the direction sought with a large enough effect in the signal ratio in the repeat runs, not every such curve was filed as active; the % refers to the signal ratio)
Sequence of Estrogen receptor (Homo sapiens) (P03372 whole entry, looked up): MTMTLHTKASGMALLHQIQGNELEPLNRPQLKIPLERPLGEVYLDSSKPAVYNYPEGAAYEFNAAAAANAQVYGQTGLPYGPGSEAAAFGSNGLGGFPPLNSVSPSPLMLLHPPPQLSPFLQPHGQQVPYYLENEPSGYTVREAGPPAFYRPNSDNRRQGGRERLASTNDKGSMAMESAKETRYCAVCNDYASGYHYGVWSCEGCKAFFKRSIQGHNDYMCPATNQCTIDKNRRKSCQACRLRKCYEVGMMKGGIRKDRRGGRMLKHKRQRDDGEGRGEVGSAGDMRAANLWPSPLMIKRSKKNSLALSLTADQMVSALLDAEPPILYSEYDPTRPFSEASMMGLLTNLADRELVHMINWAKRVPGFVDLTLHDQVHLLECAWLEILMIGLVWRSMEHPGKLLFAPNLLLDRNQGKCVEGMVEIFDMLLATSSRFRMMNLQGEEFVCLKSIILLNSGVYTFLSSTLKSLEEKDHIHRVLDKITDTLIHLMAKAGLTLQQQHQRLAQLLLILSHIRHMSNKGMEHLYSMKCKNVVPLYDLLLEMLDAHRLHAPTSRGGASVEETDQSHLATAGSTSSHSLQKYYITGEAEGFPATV
In short: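 A 17beta-estradiol challenge was applied right after compound transfer to ER-alpha-UAS-bla HEK293 cells previously kept in charcoal-stripped serum. Plates stood 18 hr at 37C and 5% CO2; fluorescence was read following 2 hr FRET substrate loading at room temperature.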

[9] = qHTS assay to identify small molecule antagonists of the estrogen receptor alpha (ER-alpha) signaling pathway - cell viability counter screen (AID 743074; calls by dose curve;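 also: HEK293 cells carrying ER-alpha-UAS-bla reporter stimulated with 17beta-estradiol; nearly all actives have a fitted effect of over 45% in size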)
[10] = biological target: Estrogen receptor (Homo sapiens) (UniProt P03372); experiment: qHTS assay to identify small molecule agonists of the estrogen receptor alpha (ER-alpha) signaling pathway (AID 743075; calls by dose curve;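 also: HEK293 GripTite cells with ER-alpha and UAS-driven beta-lactamase reporter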)
[11] = biological target: Estrogen receptor (Homo sapiens) (UniProt P03372); experiment: qHTS assay to identify small molecule agonists of the estrogen receptor alpha (ER-alpha) signaling pathway using the BG1 cell line (AID 743079); also: nearly all actives have a fitted effect of over 20% in size
[12] = qHTS assay to identify small molecule antagonists of the estrogen receptor alpha (ER-alpha) signaling pathway using the BG1 cell line (AID 743080; calls by dose curve; also: series mostly up to about 70 µM; nearly all actives have a fitted effect of over 25% in size)
In short: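 Antagonist mode: compounds in DMSO were pinned onto BG1-Luc-4E2 cells alongside 17beta-estradiol agonist, incubated 21.5 h, and ERE-driven luciferase measured with ONE-Glo. Cytotoxicity was multiplexed using CellTiter-Fluor fluorescence.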

[13] = qHTS assay to identify small molecule antagonists of the estrogen receptor alpha (ER-alpha) signaling pathway using the BG1 cell line - cell viability counter screen (AID 743081);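 also: compound given together with 17beta-estradiol as the ER stimulus; series mostly up to about 70 µM; nearly all actives have a fitted effect of over 45% in size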
[14] = biological target: Aromatase (Homo sapiens) (UniProt P11511); experiment: qHTS assay to identify aromatase inhibitors (AID 743083); also: series mostly up to about 70 µM; nearly all actives have a fitted effect of over 55% in size
Sequence of Aromatase (Homo sapiens) (P11511 whole entry, looked up): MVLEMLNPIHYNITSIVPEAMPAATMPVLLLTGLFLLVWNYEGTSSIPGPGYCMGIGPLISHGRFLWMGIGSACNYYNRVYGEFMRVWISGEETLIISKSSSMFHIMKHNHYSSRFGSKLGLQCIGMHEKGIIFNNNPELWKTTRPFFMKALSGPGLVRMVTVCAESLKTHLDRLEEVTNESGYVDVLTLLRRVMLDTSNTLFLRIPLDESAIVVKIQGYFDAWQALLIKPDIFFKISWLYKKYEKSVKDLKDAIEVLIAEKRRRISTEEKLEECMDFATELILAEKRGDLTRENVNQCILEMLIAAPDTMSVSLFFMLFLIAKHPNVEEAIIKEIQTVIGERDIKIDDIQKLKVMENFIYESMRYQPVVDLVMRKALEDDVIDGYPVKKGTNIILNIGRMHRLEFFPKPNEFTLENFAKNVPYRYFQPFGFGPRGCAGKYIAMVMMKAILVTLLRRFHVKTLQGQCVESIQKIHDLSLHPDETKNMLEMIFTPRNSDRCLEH

[15] = qHTS assay for identifying genotoxic compounds that show differential cytotoxicity against isogenic chicken DT40 cell lines with known DNA damage response pathways - Rev3 mutant cell line (AID 743014); also: nearly all actives have a fitted effect of over 55% in size
[16] = biological target: Androgen receptor (Homo sapiens) (UniProt P10275); experiment: qHTS assay to identify small molecule antagonists of the androgen receptor (AR) signaling pathway (AID 743035; active = well fitted inhibition curve with a large enough effect in the signal ratio in the repeat runs, not every such curve was filed as active; the % refers to the signal ratio)
Sequence of Androgen receptor (Homo sapiens) (P10275 whole entry, looked up): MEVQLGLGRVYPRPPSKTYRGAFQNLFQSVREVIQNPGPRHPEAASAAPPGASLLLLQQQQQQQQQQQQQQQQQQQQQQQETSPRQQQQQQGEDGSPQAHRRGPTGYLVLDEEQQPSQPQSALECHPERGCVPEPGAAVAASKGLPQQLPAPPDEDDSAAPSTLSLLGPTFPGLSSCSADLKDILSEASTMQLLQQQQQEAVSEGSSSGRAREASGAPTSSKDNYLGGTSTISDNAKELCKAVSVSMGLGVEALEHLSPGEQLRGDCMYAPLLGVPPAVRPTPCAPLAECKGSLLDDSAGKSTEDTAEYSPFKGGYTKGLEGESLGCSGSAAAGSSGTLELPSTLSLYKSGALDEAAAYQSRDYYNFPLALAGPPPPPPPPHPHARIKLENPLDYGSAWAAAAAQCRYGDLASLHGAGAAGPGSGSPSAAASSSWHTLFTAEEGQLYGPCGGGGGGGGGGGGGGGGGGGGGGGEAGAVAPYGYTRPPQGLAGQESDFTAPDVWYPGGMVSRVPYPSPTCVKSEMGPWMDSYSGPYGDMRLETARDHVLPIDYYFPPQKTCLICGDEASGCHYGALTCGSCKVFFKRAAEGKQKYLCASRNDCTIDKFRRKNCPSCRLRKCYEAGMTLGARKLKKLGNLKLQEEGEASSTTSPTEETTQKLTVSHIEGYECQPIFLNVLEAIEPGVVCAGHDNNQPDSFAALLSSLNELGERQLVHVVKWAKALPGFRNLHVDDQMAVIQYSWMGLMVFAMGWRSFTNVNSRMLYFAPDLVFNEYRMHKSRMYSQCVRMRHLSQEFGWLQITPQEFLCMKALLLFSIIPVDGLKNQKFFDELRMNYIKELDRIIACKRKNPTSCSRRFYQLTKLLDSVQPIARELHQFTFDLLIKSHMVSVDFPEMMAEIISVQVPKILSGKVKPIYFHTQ
In short: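 Steps: seed AR-UAS-bla GripTite HEK293 cells, incubate 4 h at 37C; pin in test compound, then add agonist R1881; incubate 16 h at 37C; add LiveBLAzer B/G FRET substrate, 2 h at room temperature; read fluorescence.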

[17] = biological target: Androgen receptor (Homo sapiens) (UniProt P10275); experiment: qHTS assay to identify small molecule agonists of the androgen receptor (AR) signaling pathway (AID 743036; active = well fitted activation curve with a large enough effect in the signal ratio in the repeat runs, with a control signal flat, not every such curve was filed as active; the % refers to the signal ratio)
In short: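 In this Tox21 qHTS, 2,000 HEK293 AR-bla cells per well were incubated with compounds for 16 h at 37C and 5% CO2. Fluorescence intensity was recorded 2 h after adding LiveBLAzer B/G FRET substrate at room temperature.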

[18] = biological target: Androgen receptor (Homo sapiens) (UniProt P10275); experiment: qHTS assay to identify small molecule agonists of the androgen receptor (AR) signaling pathway using the MDA cell line (AID 743040; also: nearly all actives have a fitted effect of over 20% in size)
In short: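 Cell-based luciferase reporter: MDA-kb2, MMTV promoter (AR + GR response elements). 16 h compound exposure at 37C; ONE-Glo, 30 min RT, luminescence.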

[19] = biological target: Androgen receptor (Homo sapiens) (UniProt P10275); experiment: qHTS assay to identify small molecule antagonists of the androgen receptor (AR) signaling pathway using the MDA cell line (AID 743042; also: nearly all actives have a fitted effect of over 55% in size)
In short: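 MDA-kb2 cells (human breast carcinoma, stably carrying an MMTV-luciferase reporter responsive to AR and GR) were plated at 3,000 cells/well and preincubated 5 hr at 37C, then given compound plus R1881 agonist for 16 h. ONE-Glo luminescence was read.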

[20] = qHTS assay for identifying genotoxic compounds that show differential cytotoxicity against isogenic chicken DT40 cell lines with known DNA damage response pathways - wild type cell line (AID 743012); also: nearly all actives have a fitted effect of over 60% in size
In short: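 Cytotoxicity in repair-proficient parental chicken DT40 cells serves as the comparator for Rad54/Ku70- and Rev3-deficient lines. Cells were exposed to compounds for 40 h at 37 C/5% CO2, and ATP-based luminescence (CellTiter-Glo) measured viability.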

Row | SMILES | outcome [1] | Potency [2] | Potency [3] | Potency [4] | Potency [5] | Potency [6] | outcome [7] | outcome [8] | outcome [9] | outcome [10] | Potency [11] | Potency [12] | outcome [13] | Potency [14] | Potency [15] | Potency [16] | outcome [17] | outcome [18] | Potency [19] | Potency [20]
1 | O=C1c2ccccc2C(=O)c2cc(S(=O)(=O)O)ccc21 | inactive | inactive | inactive | inactive | inactive | inactive | inactive | inactive | inactive | inactive | inactive | inactive | inactive | inactive |  |  |  |  |  | 
2 | CCCC/C=C\CCCCCCCCCC=O | inactive | inactive | inactive | inactive | inactive | inactive | inactive |  | inactive |  |  |  | inactive | inactive | inactive |  |  |  |  | 
3 | CC(C)(C)c1n[nH]c(=S)n(N)c1=O | inactive | inactive | inactive | inactive | inactive | inactive | inactive | inactive | inactive | inactive | inactive | inactive | inactive | inactive |  |  |  |  |  | 
4 | CC1COc2ccccc2N1 (stereo not drawn) | inactive | inactive | inactive | inactive | inactive | inactive | inactive |  | inactive |  |  |  | inactive | inactive | inactive |  |  |  |  | 
5 | CCOCCOCCOCC | inactive | inactive | inactive | inactive | inactive | inactive | inactive |  | inactive |  |  |  | inactive | inactive | inactive |  |  |  |  | 
6 | CC(=O)/C=C/C1C(C)=CCC(C)C1(C)C (stereo not drawn) | inactive | 48.6 µM (active) | inactive | inactive | inactive | inactive | inactive | inactive | inactive | inactive | inactive | inactive | inactive | inactive |  |  |  |  |  | 
7 | Nc1ncnc(Nc2ccccc2)n1 | inactive | inactive | inactive | inactive | inactive | inactive | inactive | inactive | inactive | inactive |  |  | inactive | inactive | inactive |  |  |  |  | 
8 | COc1ccc(S(=O)(=O)N2c3ccc(Cl)cc3[C@@](O)(c3ccccc3Cl)[C@H]2C(=O)N2CCC[C@@H]2C(N)=O)cc1OC | inactive |  | inactive | inactive | inactive | inactive | inactive | inactive | inactive | inactive | inactive | inactive | inactive | inactive | inactive |  |  |  |  | 
9 | N[C@@H](CCC(=O)N[C@@H](CS)C(=O)NCC(=O)O)C(=O)O | inactive | inactive | inactive | inactive |  |  |  |  | inactive |  |  |  | inactive | inactive | inactive |  |  |  |  | 
10 | CCCOC(OCCC)OCCC | inactive | inactive | inactive | inactive | inactive | inactive | inactive |  | inactive |  |  |  | inactive | inactive | inactive |  |  |  |  | 
11 | O=C1CCCC(=O)O1 | inactive | inactive | inactive | inactive | inactive | inactive | inactive | inactive |  | inactive | inactive | inactive | inactive | inactive | inactive |  |  |  |  | 
12 | CCCCCCCC/C=C\CCCCCCCC(=O)OCCCC | inactive | inactive | inactive | inactive | inactive | inactive | inactive | inactive | inactive | inactive | inactive | inactive | inactive | inactive |  |  |  |  |  | 
13 | N#Cc1ccc(C(=O)O)cc1 | inactive | 61.1 µM (active) | inactive | inactive | inactive | inactive | inactive |  | inactive |  |  |  | inactive | inactive |  | inactive | inactive | inactive | inactive | 
14 | O=C(OCC(COC(=O)c1cccnc1)(COC(=O)c1cccnc1)COC(=O)c1cccnc1)c1cccnc1 | inactive | inactive | inactive | inactive | inactive | inactive | inactive | inactive | inactive | inactive | inactive | inactive | inactive | inactive |  | inactive | inactive | inactive | inactive | 
15 | COc1cc(C(=S)N2CCOCC2)cc(OC)c1OC | inactive | inactive | inactive | inactive | inactive | inactive | inactive | inactive | inactive | inactive | inactive | inactive | inactive | inactive |  |  |  |  |  | 
16 | CC1=C(C(=O)O)N2C(=O)[C@@H](NC(=O)[C@H](N)c3ccc(O)cc3)[C@H]2SC1 | inactive | inactive | inactive | inactive |  |  |  |  | inactive |  |  |  | inactive | inactive | inactive |  |  |  |  | 
17 | Cc1cc(NC(=O)C2=C(O)c3ccccc3S(=O)(=O)N2C)no1 | inactive | inactive | inactive | inactive | inactive | inactive | inactive |  |  |  |  |  | inactive | inactive | inactive |  |  |  |  | 
18 | Cc1ccsc1/C=C/C1=NCCCN1C |  | inactive | inactive | inactive | inactive | inactive | inactive | inactive | inactive | inactive | inactive | inactive | inactive | inactive | inactive |  |  |  |  | inactive
19 | CC(C)OC(=O)CCCCC(=O)OC(C)C |  | inactive | inactive | inactive |  |  | inactive |  | inactive | inactive | inactive | inactive | inactive |  |  |  |  |  |  | 
20 | CCCCN | inactive | inactive |  | inactive | inactive | inactive | inactive | inactive | inactive | inactive | inactive | inactive | inactive | inactive |  |  |  |  |  | 
21 | Cc1ccc2c(c1)OCC(=O)CO2 | inactive | inactive | inactive | inactive | inactive | inactive | inactive | inactive | inactive | inactive |  | inactive | inactive | inactive |  |  |  |  |  | 
